The source of these data is the supplement of paper PMC9135407.

The test system of the assay is primary human hepatic stellate cells (donor 1). Kind of assay: scaled lipid accumulation score (0 = DMSO-like, 1 = nortriptyline-like); higher = stronger HSC inactivation (lipid re-accumulation), active = hit call of the paper. The note with it: 48 h.
The mark [1] stands for this setting: library stock concentration: 3.33 mM.
[2] abbreviates: library stock concentration: 10 mM.
Where [3] appears, read: library stock concentration: 1 mM.

Values joined by “and” are separate entries in the source; they are usually repeats but may differ in a detail not shown here. Equal values may be shown once. Where a name gives a salt, the structure may show the parent alone. Screen size: about 5,800 compounds; about 620 (11%) showed activity. What follows is part of a selection rich in actives, with near analogues and random picks from the rest. Unmarked numbers belong to inactive results.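 Rule for the calls: active = score above a cut-off or among the top three wells of a plate; in these data no inactive exceeds 0.85.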

With `Cn1c(Nc2ccc(C(F)(F)F)cc2)nc2cc(Oc3ccnc(-c4ncc(C(F)(F)F)[nH]4)c3)ccc21`, the “scaled lipid accumulation score” value is no more than -0.001 (library stock concentration: 80 uM); no more than -0.003 (library stock concentration: 400 uM); 0.037 (library stock concentration: 2 mM); 0.031 under setting [1]; 0.077 and 0.031 under setting [2].
As to `O=C1Cc2c([nH]c3ccc(Br)cc23)-c2ncccc2N1` [1-Azakenpaullone], the “scaled lipid accumulation score” value under setting [1] is 0.405 and the “scaled lipid accumulation score” value under setting [2] was 0.808.
Turning to `CCCCCCCCCCCCCCCCOCC(COP(=O)([O-])OCC[N+](C)(C)C)OC` (stereo not given) [1-Hexadecyl-2-methylglycero-3 PC], the “scaled lipid accumulation score” value under setting [3] is 0.043.
As to `COc1cc(C[C@@H](CO)[C@H](CO)Cc2ccc(O)c(OC)c2)ccc1O`, the “scaled lipid accumulation score” value under setting [2] was 0.022.
Still for that read-out and setting: the same measure for `NC[C@@H]1O[C@H](C23CC4CC(CC(C4)C2)C3)Cc2c1ccc(O)c2O`: 0.438; for `NC[C@@H]1O[C@H](c2ccccc2)Cc2c1ccc(O)c2O`: no more than 0; for `NC[C@H]1c(c2C[C@@H]([C@]3(C4)CC(CC45)CC(C5)C3)O1)ccc(O)c2O.Cl`: 1.19 (active).
Turning to `COc1ccc(C2CC(=O)c3c(O)cc(OC4OC(COC5OC(C)C(O)C(O)C5O)C(O)C(O)C4O)cc3O2)cc1OC` (stereo not given) [Methyl-Hesperidin], the “scaled lipid accumulation score” value under setting [1] was no more than 0 and the “scaled lipid accumulation score” value under setting [2] was no more than 0.
For the molecule `CCCCC/C=C\C/C=C\C/C=C\C/C=C\CCCC(=O)OC(COCCCCCCCCCCCCCCCC)COP(=O)([O-])OCC[N+](C)(C)C` (stereo not given) [Arachidonoyl PAF C-16], under setting [3], the “scaled lipid accumulation score” value was no more than 0.
Turning to `CC1CCN(CCCC(=O)c2ccc(F)cc2)CC1`, the “scaled lipid accumulation score” value under setting [2] was no more than 0.
For the molecule `CC1CCN(CCCC(=O)c2ccc(F)cc2)CC1` [Metylperon], the “scaled lipid accumulation score” value under setting [2] is no more than 0.
As to `O=C(c1ccc(F)cc1)C1CCN(CCCCc2ccccc2)CC1` [4-(4-Fluorobenzoyl)-1-(4-phenylbutyl)-piperidine oxalate], the “scaled lipid accumulation score” value under setting [2] is 0.378.
Turning to `CC1CCN(CCCC(=O)c2ccc(F)cc2)CC1` [Melperone hydrochloride], the “scaled lipid accumulation score” value under setting [2] was 0.058.
As to `Cl.O[Si](CCCN1CCCCC1)(c1ccc(F)cc1)C1CCCCC1` (stereo not given) [Hexahydro-sila-difenidol hydrochloride, p-fluoro analog], the “scaled lipid accumulation score” value under setting [2] is 0.956 (active).
Take `C[C@H]1[C@H](C)CC[C@]2(C(=O)O)CC[C@]3(C)C(=CC[C@@H]4[C@@]5(C)CC[C@H](O)C(C)(C)[C@@H]5CC[C@]43C)[C@H]12` [Ursolic acid]: the “scaled lipid accumulation score” value is 0.053.
Turning to `C[C@H]1[C@H](C)CC[C@]2(C(=O)O)CC[C@]3(C)C(=CC[C@@H]4[C@@]5(C)CC[C@H](O)C(C)(C)[C@@H]5CC[C@]43C)[C@H]12` [Ursolic Acid], the “scaled lipid accumulation score” value was 0.013 under setting [1] and no more than 0 under setting [2].
Regarding `O=C1CC2(CCCC2)CC(=O)N1CCNCC1COc2ccccc2O1` (stereo not given), the “scaled lipid accumulation score” value under setting [2] was ≤ 0 and 0.017.
`CCCCC1C(=O)CCC2C(CC=CCCCC(=O)O)C(=O)CC12` (stereo not given) [Bicyclo Prostaglandin E2]: under setting [3], the “scaled lipid accumulation score” value is no more than 0.
`C=C(NC(=O)C(=C)NC(=O)c1csc(C2=N[C@@H]3c4csc(n4)[C@H]4NC(=O)c5csc(n5)[C@H]([C@](C)(O)[C@@H](C)O)NC(=O)[C@H]5CSC(=N5)/C(=C/C)NC(=O)[C@H]([C@@H](C)O)NC(=O)c5csc(n5)[C@]3(CC2)NC(=O)[C@H](C)NC(=O)C(=C)NC(=O)[C@H](C)NC(=O)[C@H]([C@@H](C)CC)N[C@@H]2C=Cc3c([C@H](C)O)cc(nc3[C@H]2O)C(=O)O[C@@H]4C)n1)C(N)=O` [Thiostrepton]: the “scaled lipid accumulation score” value is 1.19 (active).
With `COP(=O)(OC)OC(c1ccc(Cl)cc1)P(=O)(OC)OC` (stereo not given), under setting [2], the “scaled lipid accumulation score” value was no more than -0.001.
`COc1cc(C[C@H]2COC(=O)[C@@H]2Cc2ccc(O)c(OC)c2)ccc1O` [Matairesinol]: the “scaled lipid accumulation score” value under setting [3] was no more than 0.
Consider `CC1(C)CC(=O)c2c(ccc(C(=O)CC(N)CO)c2N)O1` (stereo not given), for which the “scaled lipid accumulation score” value under setting [2] is 1.03 (active).
The same measure, in the same setting: the same measure for `CO/N=C(\C(=O)N[C@@H]1C(=O)N2C(C(=O)O)=C(CSc3nc(=O)c(O)nn3C)CS[C@H]12)c1csc(N)n1` [Ceftriaxone sodium]: no more than 0.
With `CO/N=C(\C(=O)N[C@@H]1C(=O)N2C(C(=O)O)=C(CSc3nc(=O)c(O)nn3C)CS[C@H]12)c1csc(N)n1` [Ceftriaxone sodium trihydrate], the “scaled lipid accumulation score” value is, setting by setting: (library stock concentration: 3.1 mM) no more than 0; under setting [2], ≤ -0.027 and 0.254.
Turning to `N#Cc1c(-c2ccccc2)no[n+]1[O-]` [Furoxan], for the setting “library stock concentration: 26.7 mM”, the “scaled lipid accumulation score” value is 1 (active).
Consider `CCCCCC[C@@H]([C@@H](C)O)n1cnc2c(N)ncnc21` (racemic), for which the “scaled lipid accumulation score” value (library stock concentration: 18 mM) was 0.052.
As for `CC1(C)CCC(CN2CCN(c3ccc(C(=O)NS(=O)(=O)c4ccc(NCC5CCOCC5)c([N+](=O)[O-])c4)c(Oc4cnc5[nH]ccc5c4)c3)CC2)=C(c2ccc(Cl)cc2)C1`, the “scaled lipid accumulation score” value reads like this: under setting [1], no more than -0.009; under setting [2], no more than 0.
On to `O=C1c2ccccc2-c2nc3nnnn3nc21` [PDK1/Akt/Flt Dual Pathway Inhibitor], for which the “scaled lipid accumulation score” value under setting [1] is 0.462.
As to `O=S(c1ccccc1)c1ccc2nnnn2n1` (stereo not given), the “scaled lipid accumulation score” value under setting [2] is 1.3 (active).
In the case of `COC(=O)C1=CO[C@@H](O)[C@@H]2C(CO)=CC[C@H]12` [Genipin], the “scaled lipid accumulation score” value was no more than 0 under setting [1]; 0.019 and ≤ -0.028 under setting [2].
Turning to `CC(C)(C)C(=O)Oc1ccc(S(=O)(=O)Nc2ccccc2C(=O)NCC(=O)O)cc1` [Sivelestat sodium salt hydrate], the “scaled lipid accumulation score” value under setting [2] was no more than -0.055.
The same measure, in the same setting: next, `O=C(NOCC1CC1)c1cc(Br)c(F)c(F)c1Nc1ccc(I)cc1Cl`: no more than 0; `c1ccc(C(O[C@@H]2CCCN(CCc3ccc4c(c3)OCO4)C2)c2ccccc2)cc1` [Zamifenacin fumarate]: 0.194.
As for `Br.NC(=O)C(c1ccccc1)(c1ccccc1)[C@@H]1CCN(CCc2ccc3c(c2)CCO3)C1`, under setting [2], the “scaled lipid accumulation score” value was 0.88 (active).
As to `CC(C)(C(=O)O)c1ccc(C(O)CCCN2CCC(C(O)(c3ccccc3)c3ccccc3)CC2)cc1` (stereo not given), the “scaled lipid accumulation score” value under setting [2] is no more than 0.
Consider `OC(CCN1CCCC1)(c1ccccc1)C1CCCCC1` (stereo not given) [Procyclidine hydrochloride], for which the “scaled lipid accumulation score” value was 0.092. The “scaled lipid accumulation score” value (library stock concentration: 6.2 mM) was 0.569. Besides, the “scaled lipid accumulation score” value under setting [2] is 0.484.
As for `NC(=O)C(c1ccccc1)(c1ccccc1)[C@@H]1CCN(CCc2ccc3c(c2)CCO3)C1`, the “scaled lipid accumulation score” value under setting [2] is 0.413.
On the same count and under the same terms, the same measure for `CC(C)(C(=O)O)c1ccc(C(O)CCCN2CCC(C(O)(c3ccccc3)c3ccccc3)CC2)cc1` (stereo not given) [Fexofenadine hydrochloride]: ≤ -0.07 and 0.008.
With `NC(=O)C(c1ccccc1)(c1ccccc1)[C@@H]1CCN(CCc2ccc3c(c2)CCO3)C1` [Darifenacin HBr], the “scaled lipid accumulation score” value under setting [1] was no more than 0.
`Br.NC(=O)C(c1ccccc1)(c1ccccc1)[C@@H]1CCN(CCc2ccc3c(c2)CCO3)C1` [Darifenacin HBr]: the “scaled lipid accumulation score” value under setting [2] was 1.03 (active).
Consider `CC(C)(C(=O)O)c1ccc(C(O)CCCN2CCC(C(O)(c3ccccc3)c3ccccc3)CC2)cc1` (stereo not given) [Fexofenadine HCl], for which the “scaled lipid accumulation score” value is no more than 0. Also, the “scaled lipid accumulation score” value under setting [1] is no more than 0. Besides, the “scaled lipid accumulation score” value under setting [2] is 0.057.
